The source of these data is PubChem BioAssay (Tox21).

SMILES strings stand for the structures. “And” between values parts separate entries of the source, which are not always exact repeats. Equal entries are not always repeated. Records with an inconclusive call do not appear. The source made the active and inactive calls. Calls come from the whole dose curve; as a rule, active = well fitted activation curve with a large enough effect in the repeat runs; inconclusive = weak or mixed curves; inactive = no such curve, though single readings can be large or run the other way.
% is set by controls: 0 for no effect and ±100 for the full control effect; potency is the fitted concentration of half-maximal effect.

Nuclear receptor subfamily 1 group I member 2 (Homo sapiens), sequence (O75469 whole entry, looked up): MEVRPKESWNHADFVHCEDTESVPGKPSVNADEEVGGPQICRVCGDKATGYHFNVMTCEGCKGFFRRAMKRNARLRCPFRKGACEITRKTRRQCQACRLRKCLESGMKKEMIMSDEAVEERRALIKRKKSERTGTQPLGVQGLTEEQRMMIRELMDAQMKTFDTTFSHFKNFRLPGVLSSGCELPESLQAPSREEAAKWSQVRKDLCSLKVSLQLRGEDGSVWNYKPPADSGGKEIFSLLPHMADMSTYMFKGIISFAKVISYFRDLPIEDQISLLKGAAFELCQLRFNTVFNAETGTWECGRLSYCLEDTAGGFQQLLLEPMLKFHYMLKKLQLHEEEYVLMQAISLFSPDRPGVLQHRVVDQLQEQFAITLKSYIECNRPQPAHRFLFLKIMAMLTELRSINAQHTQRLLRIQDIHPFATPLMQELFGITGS

For this assay, the target named is Nuclear receptor subfamily 1 group I member 2 (Homo sapiens) (UniProt O75469). Put plainly: Human pregnane X receptor (PXR) small molecule agonists, qHTS assay (AID 1346982). Note: nearly all actives have a fitted effect of over 35% in size. Particulars: PXR-Luc HepG2, CYP3A4 luciferase reporter, 24 h; series mostly up to 92.4 µM; activation: at the top concentration. The source says:
National Center for Advancing Translational Sciences [NCATS]
NIH Chemical Genomics Center [NCGC]
U.S. Environmental Protection Agency [EPA]
National Institutes of Environmental Health Sciences [NIEHS]
National Toxicology Program [NTP]
The human pregnane X receptor (hPXR) regulates the expression of several drug metabolizing enzymes and induction of these proteins is a major mechanism for developing drug resistance in cancer. One such key enzyme catalyzing the drug metabolism is cytochrome P450 3A4 (CYP3A4). Changes in CYP3A4 expression affect drug metabolism, thereby reducing the therapeutic efficacy and altering toxicological response to a drug and which finally causes adverse drug interaction. To screen Tox21 libraries for compounds that activate hPXR-mediated CYP3A4 gene expression, PXR-Luc HepG2 cells were used.
PXR-Luc HepG2 cells were dispensed at 2,000 per well in 5uL of assay medium containing 5% charcoal-stripped FBS into white solid bottom 1536-well plates (Corning Life Sciences, Corning, NY) using a Multidrop Combi (Thermo Scientific, Waltham, MA) dispenser. The assay plates were incubated at 37 C and 5% CO2 for 5hr, and then 23nL of compounds dissolved in DMSO and positive control were transferred using a Pintool station (Wako, San Diego, CA). The assay plates were incubated at 37C and 5% CO2 for 24hr. For luciferase read, 4uL of ONE-Glo reagent (Promega Corporation, Madison, WI) was added to each well of the assay plates using Flying Reagent Dispenser (FRD, Aurora Discovery, San Diego, CA) and incubated the assay plates at room temperature for 30min. The luminescence signal was quantified using a ViewLux plate reader (Perkin Elmer, Shelton, CT).
With `NC(=O)CCCCC(N)=O`, the “activation” value is 2.27% (inactive).

For `O=C(/C=C/c1ccc([N+](=O)[O-])cc1)c1ccccc1`, the Potency was 24.4 µM (active).

In the case of `CC(C)OC(=O)c1ccccc1C(=O)OC(C)C`, the “activation” value was 11.8% (inactive). For the molecule `CN=C(N)NC(=O)Nc1c(C)cccc1C`, the “activation” value was 2.24% [at 42.5 µM] (inactive).

Turning to `C1=CCC2CC=CC2C1` (stereo not given), the Potency was 54.4 µM (active). In the case of `Nc1c(Cl)cc(Cl)cc1[N+](=O)[O-]`, the “activation” value was -7.41% (inactive). Take `Cc1oc(=O)oc1COC(=O)[C@@H]1N2C(=O)[C@@H](NC(=O)[C@H](N)c3ccccc3)[C@H]2SC1(C)C`: the “activation” value was -5.62% [at 42.5 µM] (inactive). With `CCCCCCCCCCCCCCN(C)C`, the activation is 8.78% [at 19 µM] (inactive).

As for `COc1ccc(C2C(=O)c3ccccc3C2=O)cc1`, the “activation” value was -11.6% [at 42.5 µM] (inactive). On to `O=C(O)c1cc(Cl)cc(Cl)c1O`, for which the “activation” value was 15.4% (inactive). Consider `CC[C@H]1OC(=O)[C@H](C)[C@@H](O[C@H]2C[C@@](C)(OC)[C@@H](O)[C@H](C)O2)[C@H](C)[C@@H](O[C@@H]2O[C@H](C)C[C@H](N(C)C)[C@H]2O)[C@](C)(O)C[C@@H](C)CN(C)[C@H](C)[C@@H](O)[C@]1(C)O`, for which the “activation” value is -0.533% [at 42.5 µM] (inactive). Turning to `O=C(O)c1ccc(O)cc1O`, the “activation” value was 0.201% (inactive).

In the case of `CCCCCCCCCCCCCC(=O)OCC(O)CO` (stereo not given), the “activation” value is 16% (inactive).

Consider `COC(C)(C)OC`, for which the “activation” value is 0.531% (inactive). On to `O=C(O)CNC(=O)c1ccccc1I`, for which the “activation” value was -1.04% [at 42.5 µM] (inactive).

For the molecule `CCOC(=O)c1ccc(NC(=O)CN2CCCCC2)cc1`, the Potency is 23.7 µM (active).

As to `CCCCCCCC(=O)Oc1c(Br)cc(C#N)cc1Br`, the “activation” value was 14.6% (inactive). Regarding `CCN(CC)C(=O)N1CCN(C)CC1`, the “activation” value is -2.6% [at 42.5 µM] (inactive).

For the molecule `CCO[Si](C)(CCCOCC1CO1)OCC` (stereo not given), the “activation” value is 12.6% (inactive). `CC(CO)(CO)C(=O)O`: the “activation” value is 19.7% (inactive). On the same count and under the same terms, the figure for `C=CC(=O)NC(C)C` is 8.07% (inactive); for `Cc1c[nH]c2ccccc12` it is -5.8% [at 42.5 µM] (inactive); for `O=C(O)c1cccc(Oc2ccccc2)c1` it is 2.66% (inactive).

Consider `CNCc1ccc(NC(=O)c2c[nH]c3c2C(=O)CCC3)cc1`, for which the Potency was 1.09 µM (active).

Regarding `O=c1[nH]c2cc(C(F)(F)F)c(N3CCOCC3)cc2n(CP(=O)(O)O)c1=O`, the “activation” value is -4.92% [at 42.5 µM] (inactive). As to `O=C1OC[C@H](Cc2cccc(O)c2)[C@H]1Cc1cccc(O)c1`, the “activation” value is 20.1% [at 42.5 µM] (inactive). On the same count and under the same terms, the figure for `CCCCCCCCCCCC(=O)OCC(O)CO` (stereo not given) is -3.3% (inactive); for `CC(=O)N[C@@H](Cc1ccc(O)cc1)C(=O)O` it is -8.39% [at 42.5 µM] (inactive).

Take `Cc1ccc(Cl)cc1N`: the Potency was 55.5 µM (active).

For `O=C(c1ccccc1)C1CCC1`, the “activation” value is 1.82% (inactive). On to `Oc1ccc2c(c1)Cc1ccccc1-2`, for which the Potency is 30.6 µM (active). On the same count and under the same terms, to `O=C(Oc1ccccc1)c1ccc2ccccc2c1O` belongs 61.1 µM (active). With `COC(=O)CC(C(C)=O)C(=O)OC` (stereo not given), the “activation” value is -9.97% (inactive).

Regarding `O=C(C(=O)c1ccco1)c1ccco1`, the “activation” value was 3.73% (inactive).

Regarding `CC(C)(C)CCCCCCOC(=O)c1ccccc1C(=O)OCCCCCCC(C)(C)C`, the Potency was 61.2 µM (active). Turning to `O=P(O)(O)Oc1ccccc1`, the “activation” value was 7.16% (inactive).

Consider `Nc1ccc(N=Nc2ccc(N)cc2)cc1`, for which the “activation” value is 5.67% [at 42.5 µM] (inactive). Regarding `O=C1NC(=O)c2cccc3cccc1c23`, the Potency is 12.2 µM (active).

Consider `O=C1CC[C@@H](C(=O)O)N1`, for which the “activation” value was -16% [at 42.5 µM] (inactive). For the molecule `COc1ccc2nc(S(=O)Cc3ncc(C)c(OC)c3C)[nH]c2c1` (stereo not given), the Potency is 53.8 µM (active) and 26.6 µM (active).
